Results: PubChem BioAssay AID1347165 (National Center for Advancing Translational Sciences (NCATS), 2019)
Hit rate of the full screen: of about 220,000 compounds, about 5,700 (2.6%) were called active. About 18% were inconclusive and are not listed. The sample holds actives, similar compounds and a random draw of the others, so the mix is not that of the screen. Calls follow the shape of the dose curve; as a rule, active = well fitted inhibition curve with a large enough effect; inconclusive = small, poorly fitted or top-dose-only effect; inactive = no such curve, though single readings can be large or run the other way.

What follows are molecules tested against Lysine-specific demethylase 5B (Homo sapiens) (UniProt Q9UGL1) (assay: Primary screen for KDM5B Histone Demethylases FDH-coupled qHTS). Details: FDH-coupled NADH fluorescence (FDH is formaldehyde dehydrogenase); series mostly up to 57.7 µM.
Method in brief: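 KDM5BΔAP (200 nM final) in 50 mM HEPES pH 7.5, 0.01% Tween-20 was preincubated 10 min at RT with compound over a concentration range. Substrate mix (H3K4me3 12.5 µM, α-KG 25 µM, Fe²⁺, ascorbate, NAD⁺, FDH) was added, and NADH fluorescence change over 30 min gave dose-response curves.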
Also: nearly all actives have a fitted effect of over 70% in size.
Potency is read from the fitted curve at half-maximal effect.

Chain of Lysine-specific demethylase 5B (Homo sapiens) (Q9UGL1 whole entry, looked up): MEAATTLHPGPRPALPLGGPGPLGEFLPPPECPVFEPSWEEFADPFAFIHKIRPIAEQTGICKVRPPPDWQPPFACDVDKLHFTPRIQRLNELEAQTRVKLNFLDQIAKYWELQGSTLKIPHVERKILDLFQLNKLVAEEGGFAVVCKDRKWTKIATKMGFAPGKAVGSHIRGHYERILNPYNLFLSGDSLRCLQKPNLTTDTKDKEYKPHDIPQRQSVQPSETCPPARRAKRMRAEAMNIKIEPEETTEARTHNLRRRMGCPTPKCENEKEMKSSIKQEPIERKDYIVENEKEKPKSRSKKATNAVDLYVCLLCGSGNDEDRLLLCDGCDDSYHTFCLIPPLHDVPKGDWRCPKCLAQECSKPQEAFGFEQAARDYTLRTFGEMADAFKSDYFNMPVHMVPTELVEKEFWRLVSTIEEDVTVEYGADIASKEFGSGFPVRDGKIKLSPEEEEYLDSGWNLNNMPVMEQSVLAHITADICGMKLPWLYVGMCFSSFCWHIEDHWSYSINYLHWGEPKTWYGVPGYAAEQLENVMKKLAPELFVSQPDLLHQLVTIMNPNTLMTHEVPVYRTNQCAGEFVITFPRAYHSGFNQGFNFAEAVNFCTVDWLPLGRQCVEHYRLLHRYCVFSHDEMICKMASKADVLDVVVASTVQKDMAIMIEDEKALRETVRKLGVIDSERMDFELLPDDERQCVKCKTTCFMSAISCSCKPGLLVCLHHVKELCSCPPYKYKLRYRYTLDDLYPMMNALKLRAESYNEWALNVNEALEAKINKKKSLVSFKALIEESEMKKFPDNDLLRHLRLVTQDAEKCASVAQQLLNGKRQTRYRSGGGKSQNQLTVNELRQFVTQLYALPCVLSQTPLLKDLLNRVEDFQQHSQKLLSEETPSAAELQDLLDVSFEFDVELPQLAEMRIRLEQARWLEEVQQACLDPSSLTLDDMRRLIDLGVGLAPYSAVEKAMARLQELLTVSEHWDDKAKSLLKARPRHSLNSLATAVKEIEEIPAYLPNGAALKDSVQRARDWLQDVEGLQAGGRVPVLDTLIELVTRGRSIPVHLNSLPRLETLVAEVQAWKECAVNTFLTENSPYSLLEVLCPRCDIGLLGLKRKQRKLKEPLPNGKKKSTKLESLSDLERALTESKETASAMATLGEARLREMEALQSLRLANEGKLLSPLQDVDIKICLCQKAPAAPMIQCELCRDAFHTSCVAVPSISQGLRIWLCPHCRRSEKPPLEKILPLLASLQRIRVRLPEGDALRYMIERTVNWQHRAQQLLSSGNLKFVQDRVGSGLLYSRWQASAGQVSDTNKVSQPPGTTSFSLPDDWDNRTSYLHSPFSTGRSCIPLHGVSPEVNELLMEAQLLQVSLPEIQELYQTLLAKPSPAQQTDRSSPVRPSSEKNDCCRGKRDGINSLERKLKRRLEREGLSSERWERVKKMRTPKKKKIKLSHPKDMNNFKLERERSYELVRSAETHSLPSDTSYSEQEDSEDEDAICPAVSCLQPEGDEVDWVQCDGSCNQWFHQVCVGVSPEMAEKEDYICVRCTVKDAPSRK

Potency, inactive:
CCN1C(=O)C2CC3(CCN(C(=O)c4nccn4C)CC3)CN2C1=O (centres undefined)
CC1CCN(c2nc3c(c(=O)n(C)c(=O)n3C)n2CC(=O)c2ccc(Br)cc2)CC1
COC(=O)[C@@H]1Cc2ncn(Cc3ccccc3)c2CN1C(=O)CC(C)(C)C
CC(C)NC(=O)Nc1ccc(CNC(=O)C2(C#N)CCCC2)cc1
CC1(C(=O)NCC2CCCO2)CCCc2cnc(Nc3ccccc3)nc21 (centres undefined)
CCC(C)NC(=O)c1sccc1-c1ccccc1 (centres undefined)
O=C(O)Cc1ccc(NC(=O)Nc2cccc3ccccc23)cc1
O=C(OCc1cccc(Cl)c1)c1ccc(N2CCOCC2)nc1
CC(=O)c1ccc(NC(=O)COC(=O)C2CCN(c3ccc(C(F)(F)F)cn3)CC2)cc1
O=C(NCCn1c(-c2ccccc2)nc2ccccc21)NCc1ccccc1
COC(=O)[C@@H]1CN(C(=O)c2cccnc2)CCN1C(C)=O
CCc1nc2c(c(-c3ccc(Cl)cc3)n1)CCN([S+](=O)([O-])c1cccs1)CC2
N#Cc1nc(C2CC2)oc1N1CCN(Cc2c(F)cccc2Cl)CC1
CSc1ncc(C(=O)NCCCc2ccccc2)c(C)n1
O=C(CSc1nc(-c2cccc(F)c2)[nH]c1-c1ccccc1)Nc1ccc2c(c1)OCO2
CC(C)NC(=S)N/N=C1\CCc2ccccc21
COc1cccc(C2Cn3nnc(-c4nc(-c5ccccc5F)no4)c3CO2)c1 (centres undefined)
CCN(CC)c1nc2ccccc2nc1C(=O)Nc1ccc(C)c(C)c1
Cn1ncc2c(Nc3cccc4c3CCCC4)ncnc21
COc1ccccc1CNC(=O)c1nn(C)c(=O)c2ccccc12
O=C(c1n[nH]c(=O)c2ccccc12)N1CCCCCC1c1nnc(-c2ccccc2)o1 (centres undefined)
CNC(=O)c1cccc(CNC(=O)C=C(C)C)c1
O=C1CCN(C(=O)C2CCN(C(=O)CCCc3ccccc3)CC2)CCCCCCN1
Cc1cccc(-c2noc([C@@H]3Cc4nc[nH]c4CN3C(=O)CCC(=O)O)n2)c1
O=C(COC(=O)c1cc2ccccc2[nH]1)NCc1ccc(F)cc1
O=C(c1ccccc1F)N1CCC2(CC1)C(=O)Nc1ccccc12
COc1ccc(-c2noc3ncnc(N4CCC(C(=O)NCCN5CCCCC5)CC4)c23)cc1
COc1ccc(Oc2c(C)oc3cc(OCC(=O)NCc4ccccc4)ccc3c2=O)cc1
Cc1ccc(OCC(=O)Nc2ccc3oc(=O)ccc3c2)cc1C
COc1cccc(/C=C/C(=O)c2nc3ccccc3s2)c1OC(F)F
O=C(O)c1ccc(C(=O)C2CCCCC2C(=O)O)cc1 (centres undefined)
N#Cc1cccc(Oc2cccc3cccnc23)c1C#N
Cc1cn2nc(C(=O)Nc3cccc(F)c3)cc2c(N(C)Cc2ccccc2)n1
CN1C(=O)CC(C(=O)O)C12CCN(CCc1ccccn1)CC2 (centres undefined)
Cc1ccccc1NC(=O)C1CC(=O)Nc2nc(SCc3ccccc3)nn21 (centres undefined)
COC(=O)c1sccc1S(=O)(=O)Nc1ccc(OC)cc1
COc1cc(C(=O)OC2CCCCC2=O)ccc1OCc1ccccc1Cl (centres undefined)
OCC#Cc1csc(CN2CCCC3(CCNCC3)CC2)c1
O=C(c1nc2c(o1)CCN(Cc1ccccc1F)CC2)N1CCOCC1
CCOc1ccccc1NC(=O)c1cnc2ccccc2n1
O=c1cc(N2CCOCC2)oc2c(Nc3cccc(Cl)c3)nccc12
CC1(C)CC(NC(=O)Nc2ccc(OC(F)(F)F)cc2)CC(C)(C)N1
O=C(NCc1ccccn1)C1c2ccccc2C(=O)N(C2CCCC2)C12CCCC2 (centres undefined)
NC(N)=N/N=C/c1ccc([N+](=O)[O-])cc1
C=CCN(CC=C)S(=O)(=O)c1cccc2nsnc12
Cc1cccc(C(C(=O)N2CCN(S(=O)(=O)N(C)C)CC2)N(C)C)c1 (centres undefined)
Cc1ccc(C(=O)C(C)Sc2nnc3ccccn23)cc1 (centres undefined)
Cc1nc2sc3c(c2c2nc(-c4ccc(O)cc4)nn12)CC(C)(C)OC3
COc1ccc(-n2cnc3cc(C(=O)NC4CCCC4)ccc32)cc1
CN1CCc2c([nH]c3ccccc23)C12CCN(C(=O)c1nccc3ccccc13)CC2
CCCNc1c(NC(=O)Nc2ccccc2)c(=O)oc2ccccc12

Potency, active:
Cc1ccc(C)c2c(=O)cc(CN3CCN(CCn4cncn4)CC3)[nH]c12 25.1 µM
O=c1cc(-c2cccnc2)oc2c(-c3cccc(CO)c3)nccc12 35.5 µM
COc1ccc(-c2ccnc(-c3nnc(C)n3C3CCN(C)CC3)c2)cc1OC 31.6 µM
CN(C)c1cccc(Nc2cc3c(cn2)NCCN(Cc2ccccc2)C3)c1 25.1 µM
Cc1cc(C)c(CNC(=O)c2nc(-c3cccc(CO)c3)cc3c2ccn3C)c(=O)[nH]1 35.5 µM
O=C(c1nc(-c2ccsc2)c2cnccn12)N1CCCC1 35.5 µM
CCc1noc(-c2cccn3c(CNC(=O)C(CC)c4ccccc4)nnc23)n1 (centres undefined) 28.2 µM
C=CCN(C)C(=O)[C@@H](C)C1CC[C@@]2(C)Cc3sc(NS(=O)(=O)c4ccc(Cl)cc4)nc3[C@@H](C)[C@@H]2[C@H]1O (some centres undefined) 28.2 µM
Cc1cccc2nnc(N3CCN(C(=O)c4ccc(F)c(F)c4)CC3)n12 28.2 µM
COc1cc(NC(=O)c2cc3c(N4CCSCC4)nc(C)cn3n2)cc(OC)c1 31.6 µM
N#CC1CCN(C(=O)c2nc(-c3ccc(Cl)cc3)c3ccccn23)CC1 25.1 µM
O=C(Nc1cccc(F)c1)c1cc2n(n1)CC(c1ccc(Cl)cc1)OC2 (centres undefined) 22.4 µM
CN1CCC(N2CC[C@H](c3nc4ccccc4s3)C2)CC1 28.2 µM
